# Pf growth 96h: P. falciparum growth inhibition at 96 hours; P. falciparum luciferase reporter growth, 96 h; Potency, µM (top dose mostly 28.7 µM), for inactives: at the highest dose activity change, negative = inhibition, most hits filed as inhibitors; 6.9% of 320,000 active; also: potency is read from the fitted curve at half-maximal effect; % is scaled to controls: 0 for no effect and ±100 for the full control effect
#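 P. falciparum expressing integrated firefly luciferase, in erythrocytes at 2% hematocrit, 0.05% parasitemia, incubated with compounds 96 h at 37 C, 5% CO2. Growth inhibition read as loss of luminescence; two-generation exposure targets delayed-death apicoplast inhibitors.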
# HCV inh: inhibitors of hepatitis C virus infection. 3.4% of 340,000 active. Potency, µM (series often up to 41.8 µM), for inactives: at the top dose activity change, negative = inhibition, usual class: inhibitors. Huh7.5.1 HCVcc-Cre infection, luciferase reporter, 44 h; also: potency is read from the fitted curve at half-maximal effect; % is scaled to controls: 0 for no effect and ±100 for the full control effect
#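 Cells (1,000/well) were plated 4 h before compound, then infected with HCVcc-Cre virus (~0.5 moi). After 44 h further culture, infection was read as luciferase luminescence following a 15 min substrate incubation at room temperature.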
# SARS PLpro yeast: inhibitors of SARS-CoV papain-like protease in yeast. 0.19% of 330,000 active. AID 485353. Potency, µM (top dose mostly 32.9 µM), without a hit: at the highest dose activity, positive = growth rescue, actives largely listed as activators. S. cerevisiae expressing SARS-CoV PLpro, growth rescue; calls by dose curve; also: potency is read from the fitted curve at half-maximal effect; 0% is about no effect; nearly all actives have a fitted effect of over 55% in size
# Sm TGR block: blocks Schistosoma mansoni thioredoxin glutathione reductase. Q962Y6. Potency, µM (doses to about 114 µM), without a hit: at the top dose activity change, negative = inhibition, usual class: inhibitors. 3% of 360,000 active. purified TGR, DTNB reduction, TNB absorbance 405 nm; also: potency is read from the fitted curve at half-maximal effect; % is scaled to controls: 0 for no effect and ±100 for the full control effect; nearly all actives have a fitted effect of over 60% in size
#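 TGR 20 nM + NADPH 100 uM (dispensed conc.), cpd preinc 15 min RT; start with NADPH (500 uM addition) then DTNB (15 mM addition). Kinetic TNB absorbance, 405 nm filter. Four-parameter Hill fit across titration.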
# HCMV inh: human cytomegalovirus inhibition | 4.5% of 410,000 active | activity change, negative = inhibition, % at 57.5 µM | HFF cells, HCMV-luciferase reporter, 72 h; stronger effect = lower value; in the data active = activity change below about -60%; inconclusive = no clear call, values can overlap the other calls; inactive = above about -39%; also: % is scaled to controls: 0 for no effect and ±100 for the full control effect
#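 Two-dose cell screen: HFF monolayers treated with compounds and infected with luciferase-expressing HCMV at 1 PFU/cell, 72 h at 37C, then lysed for luciferase measurement.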
# Pf growth 48h: P. falciparum growth inhibition at 48 hours (one generation); P. falciparum luciferase growth in erythrocytes, 48 h; Potency, µM (series often up to 28.7 µM), without a hit: at the top dose activity change, negative = inhibition, most hits filed as inhibitors; 5.9% of 310,000 active; AID 504832; also: potency is read from the fitted curve at half-maximal effect; % is scaled to controls: 0 for no effect and ±100 for the full control effect
#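 Here the parasites carry a stable luciferase gene and grow inside erythrocytes in Albumax-based RPMI medium with compound for one erythrocytic cycle. Activity is scored as loss of luminescent signal.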
# Numbers without * were called inactive; u = inconclusive; x = no result shown; ! = not confirmed by another sample; [ ] = dose if it differs, or a comment. A selection: hits, their analogues and other compounds. The true share with any hit is near 15%. Unless noted, calls follow the shape of the dose curve; as a rule, active = well fitted curve in the direction sought with a large enough effect; inconclusive = small, poorly fitted or top-dose-only effect, or another doubt; inactive = no such curve, though single readings can be large; an effect the other way counts as inactive or inconclusive.
SMILES,Pf growth 96h,HCV inh,SARS PLpro yeast,Sm TGR block,HCMV inh,Pf growth 48h
O=C(/C=C/c1ccco1)NCc1ccc(F)cc1,u,-1.5%,-0.9%,3.16µM*,2.0,55.4%
COc1ccc(OC)c(-c2csc(N(CC3CCCO3)C(=O)C3CCCCC3)n2)c1 (stereo unspecified),-24.7%,u,0.0%,18.0%,-71.5*,2.94µM*
COCCn1c(SCC(=O)c2ccc(F)cc2)nc2cc(C(=O)NC3CCCC3)ccc2c1=O,x,x,x,2.7%,4.6,x
CC1(C)Cc2c(cnn2-c2ccccc2)C(NC(=O)CCCn2cncn2)C1 (stereo unspecified),11.7µM*,15.7%,-0.2%,-0.1%,66.1,-18.7%
O=S(=O)(NC1CCN(S(=O)(=O)c2c(F)cccc2F)C1)c1ccc2c(c1)OCCO2 (stereo unspecified),u,x,0.7%,-4.6%,-77.7*,0.8%
C[C@@]12CC(=O)NC1N(C(=O)c1ccccc1)C(c1ccccc1OC(=O)c1ccccc1)C2 (stereo partly specified),x,14.4%,2.8%,-20.3%,13.0,u
NC(=S)NN=Cc1nccc2c(N)cccc12,x,x,x,x,-38.8,x
CCO[C@@H]1OC(C(=O)N2CCN(Cc3ccc4c(c3)OCO4)CC2)=C[C@H](c2coc3ccccc3c2=O)[C@H]1CCCO,u,-25.2%,1.2%,-15.6%,-89.1*,u
CN(C)CCN(C(=O)c1ccc(C(=O)c2ccccc2)cc1)c1nc2cc3c(cc2s1)OCCO3,3.3%,7.4%,0.6%,2.7%,53.7,26.9%
NC(=O)CSc1nnc(-c2cccnc2)n1Cc1ccccc1,-1.6%,12.3%,9.2%,-1.4%,76.7,-13.0%
COC(=O)CCCC1=CC2=CC(=O)C(C)(OC(=O)c3cccs3)C(=O)C2=CN1CCCOC(C)C (stereo unspecified),10.0%,1.8%[8.37 µM],-3.5%,-6.4%,4.5,u
O=C(NCc1ccc(F)cc1)C(c1ccc(F)cc1)N(C(=O)c1csnn1)C1CC1 (stereo unspecified),-15.4%,-10.9%,2.1%,-1.1%,6.1,-10.5%
COC(=O)C1CCN(c2cc(=O)n(-c3ccccc3Cl)c(=O)[nH]2)CC1,18.8%,20.1%,5.1%,-9.5%,-0.7,6.57µM*
COc1cccc(/C=N/Nc2nc(Nc3ccccc3)nc(-n3nc(C)cc3C)n2)c1O,u,8.91µM*,13.0%,1.0%,59.0,x
Cc1ccc(OCCN2CCN(C(=O)CCC(=O)Nc3nnc(C)s3)CC2)cc1,u,9.0%,3.8%,-13.9%,-101.2*,-4.6%
Cc1nn(CC(=O)NCCc2ccc(Cl)cc2)c(=O)c2cc3cc(F)ccc3n12,x,x,x,-0.7%,20.5,x
O=C(NC1CCCCC1)c1ccccc1NC(=O)C1CC1,24.9%,4.4%,u,3.7%,69.9,28.9%
Cn1nnc2cc(C(=O)NCc3ccco3)ccc21,x,24.7%,x,39.8µM*,-4.7,8.5%
COc1ccccc1N1CCN(S(=O)(=O)CCNC(=O)CCc2ccccc2)CC1,x,x,x,x,-85.7*,x
Cc1cc(CNC[C@H]2O[C@@H](n3ccc(=O)[nH]c3=O)[C@H](O)[C@@H]2O)no1,x,x,x,x,6.4,x
O=[N+]([O-])c1ccc(Nc2nc(N/N=C\c3ccc4c(c3)OCO4)nc(N3CCCCC3)n2)cc1,2.62µM*,u,1.3%,8.9%,-7.6,2.08µM*
CCOc1ncccc1C(=O)OCC(=O)c1cc(OC)c(OC)c(OC)c1,2.7%,-10.7%,-0.3%,0.8%,-0.9,-1.9%
CC(=O)Nc1ccc(C(=O)CN2C(=O)CSC2=O)cc1,u,19.2%,-5.3%,-8.7%,98.9,2.4%
CC1CCN(S(=O)(=O)c2ccc(C(=O)Nc3sccc3C(N)=O)cc2)CC1,8.28µM*,u,1.9%,-1.6%,20.0,u
COCCn1c(SCC(=O)N2CC(C)OC(C)C2)nc2c([nH]c3ccccc32)c1=O (stereo unspecified),u,21.0%,-0.8%,2.6%,-1.2,u
SMILES,Pf growth 96h,HCV inh,SARS PLpro yeast,Sm TGR block,HCMV inh,Pf growth 48h
CN(Cc1cccs1)c1ncnc2sccc12,3.3%,11.2µM*,-9.7%,-10.4%,-77.8*,-13.7%
CC(=O)Nc1ccc(N=Nc2ccc(O)cc2)cc1,133.6%,-18.2%,-27.2%,6.4%,81.6,276.1%
COc1ccc(S(=O)(=O)N2CCN(Cc3cc(OC)c(O)c(OC)c3)CC2)cc1,0.0%,10.3%,5.4%,3.55µM*,66.4,-12.5%
CCC(C)(C)NC(=O)C(c1ccccn1)N(C(=O)c1csnn1)c1ccc(C)cc1 (stereo unspecified),34.4%,-0.4%,0.0%,0.0%,5.3,19.4%
COC(=O)[C@@]1(Cc2ccc(F)cc2)[C@H]2c3cc(C(=O)N4CCCC4)n(CCc4ccc(OC)c(Br)c4)c3C[C@H]2CN1C(=O)c1ccccc1,x,x,x,x,-7.3,x
CCc1ccccc1NC(=O)C1CCN(S(=O)(=O)c2ccc3c(c2)N(C(C)=O)CCO3)CC1,u,u,-0.5%,-12.7%,0.0,5.2%
O=C(NCc1cc(C(F)(F)F)cc(C(F)(F)F)c1)C12CN(Cc3ccccc3)CC1C(c1cccc([N+](=O)[O-])c1)=NO2 (stereo unspecified),u,-10.8%,-1.7%,-0.2%,x,13.1µM*
O=S(=O)(NCc1ccc(F)cc1)c1ccc(-n2cnnn2)cc1,5.0%,13.5%,2.4%,-0.9%,0.0,-10.7%
CCCCCCn1c(/C=C/c2ccccc2)nc2ccccc21,x,x,x,-0.6%,22.6,x
CC(=O)C1=C(O)C(=O)N(c2ccc(F)cc2)C1c1ccc(C)cc1 (stereo unspecified),u,-1.9%,u,-16.9%,-68.8*,9.3%
Nc1nc(N)nc(-c2cc(O)ccc2O)n1,u,-15.3%,-0.4%,-29.0%,u,u
O=S(=O)(Nc1cccc2cccnc12)c1ccc(S(=O)(=O)N2CCCC2)cc1,u,2.82µM*,10.3%,1.2%,-85.9*,10.4µM*
CCC1Oc2ccc(C)cc2N(CC(=O)N(Cc2ccncc2)Cc2ccco2)C1=O (stereo unspecified),4.8%,-4.7%,-4.2%,22.4µM*,27.1,11.7µM*
COc1ccc(S(=O)(=O)N2CCCN(Cc3cccc(F)c3)CC2)cc1,11.7µM*,9.5%,u,-5.7%,-35.1,18.5%
